The campaign covered roughly 5,400 compounds. About 190 (3.5%) showed an effect of 50% or more. This is one part of a sample in which strong results are shown more often than they occur.
system: Vero-E6; experiment: primary screen, phospholipidosis by LipidTOX staining; higher = more effect of the substance; details: 10 µM
Summary of the method: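 Single-concentration screen at 10 μM, with DMSO 0.1 v/v % and amiodarone 10 μM as controls. Read-out is LipidTOX Red phospholipid staining, which tolerates aldehyde fixation, in Vero-E6 cells.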

| SMILES | result_ITMP |
| --- | --- |
| CN(C)CCCCC(=O)Nc1ccc(NC(=S)NC(=O)c2ccc(C(C)(C)C)cc2)cc1 | 147% |
| COc1ccc(F)c(F)c1C(=O)c1cnc(NC2CCN(S(C)(=O)=O)CC2)nc1N | 16.3% |
| NC(N)=NCCC[C@@H](N)C(=O)N[C@@H](CCCN=C(N)N)C(=O)N1CCC[C@H]1C(=O)N1C[C@H](O)C[C@H]1C(=O)NCC(=O)N[C@@H](Cc1cccs1)C(=O)N[C@@H](CO)C(=O)N1Cc2ccccc2C[C@@H]1C(=O)N1[C@H](C(=O)N[C@@H](CCCN=C(N)N)C(=O)O)C[C@@H]2CCCC[C@@H]21 | -1.28% |
| COc1cc(C(=O)NCC2(N(C)C)CCCC2)cc(OC)c1OCc1ccccc1 | 25.4% |
| O=C([O-])C1=C(CSc2nnnn2CS(=O)(=O)[O-])CS[C@@H]2[C@H](NC(=O)[C@H](O)c3ccccc3)C(=O)N12 | 0.51% |
| CCCCCCCCCCC(=O)O[C@H]1CC[C@H]2[C@@H]3CCC4=CC(=O)CC[C@]4(C)[C@H]3CC[C@]12C | 0.88% |
| O=S(=O)([O-])Oc1ccc(C(c2ccc(OS(=O)(=O)[O-])cc2)c2ccccn2)cc1 | -7.14% |
| CN1CCC(=C2c3ccccc3C=Cc3ccccc32)CC1 | 77.3% |
| Cc1onc(-c2ccccc2)c1C(=O)NC1C(=O)N2[C@@H]1SC(C)(C)[C@@H]2C(=O)[O-] (stereo partly shown) | -4.06% |
| CCNC(=O)N1CCN(CCCC(c2ccc(F)cc2)c2ccc(F)cc2)CC1 | 8.88% |
| OC[C@@H](O)[C@@H](O)CO | -7.96% |
| C[C@]12CC[C@H]3[C@@H](CCC4=CC(=O)CC[C@@H]43)[C@@H]1CC[C@@H]2O | -1.6% |
| CN(CC[C@@H](Oc1ccc(-c2ccccc2)cc1)c1ccc(F)cc1)CC(=O)O | 0.25% |
| C/N=C(/NS(=O)(=O)c1ccc(Cl)cc1)N1CC(c2ccccc2)C(c2ccc(Cl)cc2)=N1 (racemic) | -1.59% |
| CSc1ccc2c(c1)N(CCC1CCCCN1C)c1ccccc1S2 (stereo not shown) | 68.1% |
| COc1ccc2cc1Oc1ccc(cc1)C[C@H]1c3c(cc4c(c3Oc3cc5c(cc3OC)CCN(C)[C@@H]5C2)OCO4)CCN1C | 57% |
| CN1CCN(c2nc3ccccc3nc2Cl)CC1 | 5.5% |
| CC(C)(C)/[N+]([O-])=C/c1ccc(S(=O)(=O)[O-])cc1S(=O)(=O)[O-] | -0.44% |
| CC1(C)C[C@@H]1C(=O)N/C(=C\CCCCSC[C@H](N)C(=O)[O-])C(=O)O | -1.62% |

| SMILES | result_ITMP |
| --- | --- |
| CN1CCN(c2cc(-c3ccccc3)nc(N)n2)CC1 | 5.46% |
| CN1C2CCC1CC(OC(c1ccccc1)c1ccc(Cl)cc1)C2 (stereo not shown) | 98.3% |
| Clc1cccc(N2CCNCC2)c1 | 4.14% |
| COc1cccc(CN2C[Si](C)(C)O[Si](C)(C)C2)c1 | -1.81% |
| Cn1nccc1Nc1nccc(-c2ccn([C@H](CO)c3ccc(Cl)c(F)c3)c(=O)c2)n1 [R4A_0003897_001 / SPE_A20830788] | 1.66% |
| C[C@@H](O[C@H]1OCCN(Cc2nn(P(=O)(O)O)c(=O)[nH]2)[C@H]1c1ccc(F)cc1)c1cc(C(F)(F)F)cc(C(F)(F)F)c1 | 6.28% |
| C[C@]12CCC(=O)C=C1CC[C@@H]1[C@@H]2C(=O)C[C@]2(C)C(=O)CC[C@@H]12 | -0.84% |
| CC[C@@H]1C(=O)N(C)c2cnc(Nc3ccc(C(=O)N[C@H]4CC[C@H](N5CCN(CC6CC6)CC5)CC4)cc3OC)nc2N1C(C)C | 81.5% |
| CC(C)(C)CCN1C[C@@H]2[C@@H](CNC(=O)c3cc(Cl)cc(Cl)c3)[C@@H]2C1 | 20.6% |
| CC[C@]1(O)C[C@@H]2C[N@@](CCc3c([nH]c4ccccc34)[C@@](C(=O)OC)(c3cc4c(cc3OC)N(C)[C@H]3[C@@](O)(C(=O)OC)[C@H](OC(C)=O)[C@]5(CC)C=CCN6CC[C@]43[C@@H]65)C2)C1 | 8.57% |
| NC1CCN(c2cccc(Cl)n2)CC1 | 6.27% |
| CN1C2CCC1CC(OC(c1ccc(F)cc1)c1ccc(F)cc1)C2 (stereo not shown) | 61.5% |
| CN1CCC2=C(C1)C(c1ccccc1)c1ccccc12 (stereo not shown) | 6.76% |
| O=C(NCCCN1CCCCCC1)C(c1ccccc1)C1CCCCC1 (stereo not shown) | 36.5% |
| CC(=O)OCC1=C(C(=O)[O-])N2C(=O)[C@@H](NC(=O)CCCC(N)C(=O)[O-])C2SC1 (stereo partly shown) | 1.34% |
| CCOc1nc2cccc(C(=O)O)c2n1Cc1ccc(-c2ccccc2-c2nc(=O)o[nH]2)cc1 | -0.57% |
| CN1C2C[C@H](OC(=O)[C@H](CO)c3ccccc3)C[C@H]1[C@H]1OC21 (stereo partly shown) | -1.02% |
| COc1cc(C(=O)OCCCN2CCCN(CCCOC(=O)c3cc(OC)c(OC)c(OC)c3)CC2)cc(OC)c1OC | 58.7% |
